High-throughput results: PubChem BioAssay, several laboratories
The list is not random: actives were taken first. Their share in the collection is about 1.3%.
SRC2 inh = inhibits human steroid receptor coactivator 2; Q15596; HEK293 GAL4-SRC2 luciferase reporter, luminescence; inhibition, % at 9 µM; hit rate 0.17% among 370,000;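 active = inhibition above the mean inhibition of all tested compounds plus 3 SD, set per campaign, cut at about 52% in these data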;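 also: 0% = DMSO treated cells and 100% = cells given Gossypol at 36 µM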
SRC1 inh = inhibitors of human steroid receptor coactivator 1 (SRC1); Q15788; HEK293 GAL4-SRC1 luciferase reporter, luminescence; inhibition, % at 3.6 µM; hit rate 0.12% among 360,000; AID 588354;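 active = inhibition above the campaign mean plus 3 SD, with each screening campaign given its own cutoff, cut at about 60% in these data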;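 also: 0% = DMSO treated cells and 100% = gossypol at 36 µM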
Gli-Sufu antag = antagonists of Gli-Sufu signaling; Sufu-KO-LIGHT fibroblasts, Gli luciferase reporter luminescence; inhibition, % at 5 µM; hit rate 0.74% among 340,000; AID 588413;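 active = inhibition above about 55%, limit read from the data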;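 also: 0% = DMSO-treated cells and 100% = wells with medium but no cells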
LRH-1 inv ag = inverse agonists of human LRH-1 (NR5A2). HEK293T StAR-luciferase reporter, LRH-1 transfected, 24 h. inhibition, % at 3.6 µM. hit rate 0.13% among 360,000. AID 602396;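 active = inhibition above the mean inhibition of all tested compounds plus 3 SD, cut at about 73% in these data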;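 also: 0% = DMSO wells and 100% = reporter-only cells lacking LRH-1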
SRC3 inh = inhibitors of human steroid receptor coactivator 3 (SRC3) | HEK293 GAL4-SRC3 luciferase reporter, luminescence | inhibition, % at 3.6 µM | hit rate 0.17% among 360,000;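 active = inhibition above a per-campaign cutoff, the mean of all compounds plus 3 SD, cut at about 60% in these data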;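 also: 0% = DMSO-treated cells and 100% = gossypol-treated cells at 36 µM; higher means less SRC3-driven luciferase light from the GAL4 reporter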
COUP-TFII inh = blocks human COUP-TFII nuclear receptor; P24468; HEK293T NGFI-A luciferase reporter, luminescence; inhibition, % at 8.6 µM; hit rate 0.7% among 370,000; AID 686940;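 active = inhibition above a per-plate cutoff, mean inhibition of test wells between control levels plus 3 SD, cut at about 38% in these data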;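 also: cells cotransfected with COUP-TFII expression vector driving the NGFI-A reporter; 0% = median of COUP-TF2 test wells and 100% = reporter-only cells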
Target sequence (P24468 whole entry, looked up): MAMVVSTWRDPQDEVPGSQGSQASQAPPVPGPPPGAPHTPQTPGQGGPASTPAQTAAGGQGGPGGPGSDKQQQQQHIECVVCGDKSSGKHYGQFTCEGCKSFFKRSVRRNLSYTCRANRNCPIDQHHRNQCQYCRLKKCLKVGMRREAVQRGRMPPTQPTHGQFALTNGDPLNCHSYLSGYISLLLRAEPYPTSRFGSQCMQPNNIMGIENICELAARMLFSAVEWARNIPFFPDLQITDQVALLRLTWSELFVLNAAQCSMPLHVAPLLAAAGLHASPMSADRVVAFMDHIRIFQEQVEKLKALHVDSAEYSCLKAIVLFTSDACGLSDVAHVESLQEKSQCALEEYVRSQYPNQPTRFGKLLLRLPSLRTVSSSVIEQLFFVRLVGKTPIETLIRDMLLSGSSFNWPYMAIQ
VP16 Luc counter = counter-screen for COUP-TFII antagonists: inhibitors of VP16; shares compounds with COUP-TFII inh; HEK293 Gal4-VP16 luciferase reporter, luminescence; inhibition, % at 8.5 µM; hit rate 25% among 2,500; in the data active = inhibition above about 13%
COUP-TFII conf = confirmation of human COUP-TFII (NR2F2) inhibitors; shares compounds with COUP-TFII inh; HEK293 NGFI-A luciferase reporter, luminescence; inhibition, % at 8.5 µM; hit rate 45% among 2,500;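 active = mean inhibition over three repeats above a set limit taken from the earlier primary screen, cut at about 38% in these data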;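 also: 100% = cells given the luciferase reporter alone without the COUP-TF2 vector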
* = called active by the depositor.

Screening O=C(COC(=O)c1cccc(Br)c1)NCc1ccco1 returned SRC2 inh -13, SRC1 inh 1, Gli-Sufu antag 3, LRH-1 inv ag 14, SRC3 inh -7 and COUP-TFII inh -2.
CCc1ccc(NC(=O)c2ccc(F)c(S(=O)(=O)NCC3COc4ccccc4O3)c2)cc1 (stereo not drawn) was read as SRC2 inh 17, SRC1 inh -3, Gli-Sufu antag 0, LRH-1 inv ag 10, SRC3 inh 23, COUP-TFII inh 38*, VP16 Luc counter -4 and COUP-TFII conf 13.
`CCCCn1c2c(c(=N)c3ccccc31)CCC2` gave SRC2 inh -11, SRC1 inh -65, Gli-Sufu antag 32, LRH-1 inv ag -19, SRC3 inh 21 and COUP-TFII inh -8.
CN(C)c1ccc(C2Nc3ccccc3C(=O)N2CCCN2CCOCC2)cc1 (stereo not drawn) was read as SRC2 inh 39, SRC1 inh 16, Gli-Sufu antag 3, LRH-1 inv ag 9, SRC3 inh 12, COUP-TFII inh 47*, VP16 Luc counter -11 and COUP-TFII conf -15.
`Nc1[nH]c(C(=O)c2ccccc2)c(-c2cccc3ccccc23)c1C(=O)NC1CCCCC1` gave SRC2 inh 21 and COUP-TFII inh -8.
`COC(=O)C1=C(C)N(Cc2ccccc2C(F)(F)F)C(=NCc2ccc(C(F)(F)F)cc2)NC1c1cccc(Cl)c1` (stereo not drawn) gave SRC2 inh 15 and COUP-TFII inh 24.
COc1cc2c(c3c1c(=O)c1cccc(F)c1n3C)C=CC(C)(C)O2 was read as SRC2 inh 8 and COUP-TFII inh -10.
For COc1ccc(Cl)cc1NS(=O)(=O)c1cccc(C(=O)NC2CCN(Cc3ccccc3)CC2)c1 the results were SRC2 inh 27, SRC1 inh -3, Gli-Sufu antag 11, LRH-1 inv ag 33, SRC3 inh 30, COUP-TFII inh 48*, VP16 Luc counter 17* and COUP-TFII conf 33.
Screening Cn1c(Cc2ccccc2)[n+](C)c2ccccc21 returned SRC2 inh 6, SRC1 inh -46, Gli-Sufu antag 3, LRH-1 inv ag 11, SRC3 inh 4 and COUP-TFII inh 4.
`COc1ccc(S(=O)(=O)N2CCOCC2)cc1NC(=O)C1CC1` gave SRC2 inh 6, SRC1 inh 1, Gli-Sufu antag 8, LRH-1 inv ag -4, SRC3 inh 0 and COUP-TFII inh -12.
For Cc1ccc(Cn2ccc(NC(=O)c3cc(C4CC4)on3)n2)cc1 the results were SRC2 inh 18, SRC1 inh 10, Gli-Sufu antag -11, LRH-1 inv ag -3, SRC3 inh -5, COUP-TFII inh 39*, VP16 Luc counter -7 and COUP-TFII conf -9.
`NC(=O)c1ccsc1NC(=O)COC(=O)Cc1cccc2ccccc12` gave SRC2 inh 29, SRC1 inh -23, Gli-Sufu antag -15, LRH-1 inv ag 25, SRC3 inh 20, COUP-TFII inh 53*, VP16 Luc counter -6 and COUP-TFII conf 39*.
C=C1CC2(CC(c3ccccc3)OC(c3ccccc3)C2)OC1=O (stereo not drawn) was read as SRC2 inh 50, SRC1 inh -6, Gli-Sufu antag 13, LRH-1 inv ag 5, SRC3 inh -18, COUP-TFII inh 46*, VP16 Luc counter 8 and COUP-TFII conf -2.
O=C(NCCCc1ccccc1)[C@H](Cc1c[nH]c2ccccc12)NC1(C(=O)NCCc2c[nH]c3ccccc23)CCOCC1 was read as COUP-TFII inh 17.
`CCc1nnc(N/N=C/c2cc(Br)c(O)cc2O)n1N` gave SRC2 inh -4, SRC1 inh -19, Gli-Sufu antag 5, LRH-1 inv ag 25, SRC3 inh 3 and COUP-TFII inh -6.
`O=C1CC2(CCCC2)Oc2ccc(F)cc21` gave SRC2 inh 2, SRC1 inh 1, Gli-Sufu antag 2, LRH-1 inv ag 0, SRC3 inh -12 and COUP-TFII inh 9.
For CC(=O)NC1=NN(C(C)=O)C(C)(c2ccc3ccccc3c2)S1 (stereo not drawn) the results were SRC2 inh -10, SRC1 inh 5, Gli-Sufu antag 4, LRH-1 inv ag -13, SRC3 inh 17 and COUP-TFII inh 2.
O=C(N/N=C\c1ccc([N+](=O)[O-])o1)C1COc2ccccc2O1 (stereo not drawn) was read as SRC2 inh 62*, SRC1 inh 30, Gli-Sufu antag 2, LRH-1 inv ag 45, SRC3 inh 39, COUP-TFII inh 44*, VP16 Luc counter -5 and COUP-TFII conf 25.
Screening Cc1oc(-c2ccc(Cl)cc2)nc1CSCC(=O)NC1CCN(Cc2ccccc2)CC1 returned SRC2 inh -7, SRC1 inh 9, Gli-Sufu antag -8, LRH-1 inv ag 26, SRC3 inh 11, COUP-TFII inh 52*, VP16 Luc counter 15* and COUP-TFII conf 57*.
Screening CCC(Sc1nc(=O)cc(N)n1-c1cccc(C)c1)C(=O)Nc1cc(C)on1 (stereo not drawn) returned SRC2 inh -2, SRC1 inh 11, Gli-Sufu antag -29, LRH-1 inv ag 15, SRC3 inh 18, COUP-TFII inh 43*, VP16 Luc counter -3 and COUP-TFII conf 12.
For O=C(c1ccccc1)C12COc3ccccc3C1ON=C2c1ccccc1 (stereo not drawn) the results were SRC2 inh -37 and COUP-TFII inh -3.
CCCCCCCCCCCCCCCC[n+]1cccc2ccccc21 was read as SRC2 inh -13, SRC1 inh 27, Gli-Sufu antag 89*, LRH-1 inv ag 33, SRC3 inh 62*, COUP-TFII inh 54*, VP16 Luc counter 15* and COUP-TFII conf 63*.
CCc1ccc(CNC(=O)c2cc3c(C)nc4ccccc4c3o2)cc1 was read as SRC2 inh 41, SRC1 inh 2, Gli-Sufu antag 39, LRH-1 inv ag 14, SRC3 inh 6, COUP-TFII inh 51*, VP16 Luc counter 6 and COUP-TFII conf 37.
